Assay results reported in PubChem BioAssay (EPA / NIEHS).
Inconclusive results are not listed. Activity calls are given as the source filed them. Rule for the calls: active = hit-call score of the fitted dose curve at least 0.9, where 1 is the maximum; inconclusive = response in the unintended direction; inactive = score below 0.9.

Experiments:
[1] = target: human Ephrin type-A Receptor 1 (EphA1), EPHA1 (gene 2041) (UniProt P21709); test: NVS_ENZ_hEphA1: NovaScreen (NVS) Enzymatic Assay for human Ephrin type-A Receptor 1 (EphA1) (AID 2283158);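 note: activity is signal loss versus DMSO meaning EphA1 kinase inhibition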
Chain of human Ephrin type-A Receptor 1 (EphA1), EPHA1 (gene 2041) (P21709 whole entry, looked up): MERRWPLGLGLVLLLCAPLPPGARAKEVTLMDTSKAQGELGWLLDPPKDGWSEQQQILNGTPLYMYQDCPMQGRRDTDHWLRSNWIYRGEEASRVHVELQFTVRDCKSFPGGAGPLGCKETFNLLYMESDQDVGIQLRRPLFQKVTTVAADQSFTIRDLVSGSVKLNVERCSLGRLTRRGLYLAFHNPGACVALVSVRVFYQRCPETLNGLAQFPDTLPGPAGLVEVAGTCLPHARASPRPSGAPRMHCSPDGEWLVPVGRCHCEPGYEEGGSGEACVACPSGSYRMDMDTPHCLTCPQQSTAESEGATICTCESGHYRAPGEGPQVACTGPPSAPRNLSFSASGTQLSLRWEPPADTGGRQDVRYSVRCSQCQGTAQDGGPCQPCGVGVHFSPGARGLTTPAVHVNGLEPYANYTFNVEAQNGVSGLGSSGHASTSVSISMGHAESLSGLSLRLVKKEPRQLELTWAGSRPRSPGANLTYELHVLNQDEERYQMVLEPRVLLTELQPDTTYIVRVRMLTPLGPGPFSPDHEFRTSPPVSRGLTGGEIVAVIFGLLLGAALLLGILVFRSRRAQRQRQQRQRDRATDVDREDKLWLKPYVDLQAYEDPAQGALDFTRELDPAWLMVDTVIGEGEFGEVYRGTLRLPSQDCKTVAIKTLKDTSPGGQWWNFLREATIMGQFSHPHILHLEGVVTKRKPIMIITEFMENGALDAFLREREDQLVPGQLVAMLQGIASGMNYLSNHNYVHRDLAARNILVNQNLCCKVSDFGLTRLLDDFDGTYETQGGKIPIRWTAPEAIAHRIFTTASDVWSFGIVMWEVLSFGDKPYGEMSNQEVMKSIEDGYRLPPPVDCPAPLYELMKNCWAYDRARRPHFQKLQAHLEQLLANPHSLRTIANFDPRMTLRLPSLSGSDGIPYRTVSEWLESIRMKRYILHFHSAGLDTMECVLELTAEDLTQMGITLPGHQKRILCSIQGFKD
Procedure, shortened: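 Biochemical kinase assay run cell-free; 1 h incubation; readout is fluorescence with mobility-shift separation of product. Concentration-response up to 50 uM for actives from a 25 uM screen.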

[2] = target: human Dual Specificity Protein Phosphatase 3 (DUSP3), DUSP3 (gene 1845) (UniProt P51452); test: NVS_ENZ_hDUSP3: NovaScreen (NVS) Enzymatic Assay for human Dual Specificity Protein Phosphatase 3 (DUSP3) (AID 2283152);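 note: phosphatase activity of recombinant human DUSP3 on a fluorogenic substrate without cells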
Chain of human Dual Specificity Protein Phosphatase 3 (DUSP3), DUSP3 (gene 1845) (P51452 whole entry, looked up): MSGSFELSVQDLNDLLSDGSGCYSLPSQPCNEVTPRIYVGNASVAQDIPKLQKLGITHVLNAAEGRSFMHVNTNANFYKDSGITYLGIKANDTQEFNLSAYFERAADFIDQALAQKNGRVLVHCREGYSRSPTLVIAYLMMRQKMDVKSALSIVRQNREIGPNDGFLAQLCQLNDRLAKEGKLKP
Procedure, shortened: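 Cell-free fluorescence-intensity enzyme activity assay with recombinant protein and substrate; loss of signal fitted relative to DMSO baseline. Primary screen in duplicate at 25 uM, actives then run in concentration series; measured 0 h after dosing.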

[3] = target: human Esterase Plasma (ES), BCHE (gene 590) (UniProt P06276); test: NVS_ENZ_hES: NovaScreen (NVS) Enzymatic Assay for human Esterase Plasma (ES) (AID 2283157)
Chain of human Esterase Plasma (ES), BCHE (gene 590) (P06276 whole entry, looked up): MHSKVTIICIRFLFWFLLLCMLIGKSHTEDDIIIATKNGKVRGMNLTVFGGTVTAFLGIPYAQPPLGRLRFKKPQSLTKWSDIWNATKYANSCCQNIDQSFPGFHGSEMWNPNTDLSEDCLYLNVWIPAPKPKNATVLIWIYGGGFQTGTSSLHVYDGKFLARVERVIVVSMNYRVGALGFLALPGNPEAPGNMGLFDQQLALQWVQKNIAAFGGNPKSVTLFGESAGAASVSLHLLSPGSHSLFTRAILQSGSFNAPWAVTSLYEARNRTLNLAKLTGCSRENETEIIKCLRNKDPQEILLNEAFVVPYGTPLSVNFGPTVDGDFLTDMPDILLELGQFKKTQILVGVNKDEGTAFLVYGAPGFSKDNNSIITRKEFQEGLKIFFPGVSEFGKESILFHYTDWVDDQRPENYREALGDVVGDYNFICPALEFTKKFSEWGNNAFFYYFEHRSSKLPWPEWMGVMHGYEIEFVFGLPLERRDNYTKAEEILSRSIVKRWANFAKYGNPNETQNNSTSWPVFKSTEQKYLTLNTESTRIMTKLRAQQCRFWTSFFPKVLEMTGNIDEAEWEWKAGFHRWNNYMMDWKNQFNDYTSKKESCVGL
Procedure, shortened: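 Screening ran at 25 uM in duplicate, followed by singleton concentration series reaching 50 uM for actives. Human plasma protein, colorimetric detection, 0.25 h exposure, DMSO negative control.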

[4] = target: human Beta-secretase (BACE), BACE1 (gene 23621) (UniProt P56817); test: NVS_ENZ_hBACE: NovaScreen (NVS) Enzymatic Assay for human Beta-secretase (BACE) (AID 2283140);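 note: hits are inhibitors that reduce fluorescent substrate signal versus DMSO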
Chain of human Beta-secretase (BACE), BACE1 (gene 23621) (P56817 whole entry, looked up): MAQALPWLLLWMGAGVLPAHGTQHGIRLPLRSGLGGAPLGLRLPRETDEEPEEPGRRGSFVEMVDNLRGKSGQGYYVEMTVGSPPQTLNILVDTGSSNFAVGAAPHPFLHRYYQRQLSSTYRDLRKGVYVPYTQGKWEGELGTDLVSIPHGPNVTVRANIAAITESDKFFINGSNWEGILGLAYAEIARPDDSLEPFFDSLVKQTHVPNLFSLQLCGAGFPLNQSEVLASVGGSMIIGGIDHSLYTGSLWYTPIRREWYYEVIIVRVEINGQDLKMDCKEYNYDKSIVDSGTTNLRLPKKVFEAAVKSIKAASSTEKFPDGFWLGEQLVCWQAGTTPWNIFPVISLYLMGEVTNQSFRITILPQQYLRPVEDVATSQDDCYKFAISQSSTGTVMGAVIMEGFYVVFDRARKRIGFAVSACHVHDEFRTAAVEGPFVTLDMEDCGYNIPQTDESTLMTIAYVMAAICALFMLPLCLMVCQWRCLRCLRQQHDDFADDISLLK
Procedure, shortened: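 Fluorescence intensity read-out of protease activity defines this endpoint; signal loss relative to DMSO baseline marks inhibition. Recombinant enzyme from SF9 cells, cell-free format, 1 h exposure. Single-concentration duplicate screen (25 uM) precedes concentration-series follow-up.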

[5] = target: human Elastase, ELANE (gene 1991) (UniProt P08246); test: NVS_ENZ_hElastase: NovaScreen (NVS) Enzymatic Assay for human Elastase (AID 2283153)
Chain of human Elastase, ELANE (gene 1991) (P08246 whole entry, looked up): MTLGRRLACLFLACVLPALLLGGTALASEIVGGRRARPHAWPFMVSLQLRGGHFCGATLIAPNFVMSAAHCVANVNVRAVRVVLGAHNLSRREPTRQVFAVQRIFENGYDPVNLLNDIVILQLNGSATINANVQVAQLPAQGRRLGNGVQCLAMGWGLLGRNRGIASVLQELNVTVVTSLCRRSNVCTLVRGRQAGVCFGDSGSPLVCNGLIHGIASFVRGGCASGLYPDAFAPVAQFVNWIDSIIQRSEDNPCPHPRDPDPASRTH
Procedure, shortened: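 Concentration-response to 50 uM max, run singly for chemicals passing a threshold (e.g., 30% inhibition) in a duplicate 25 uM single-point screen. Neutrophil-derived human elastase, absorbance read-out of enzyme activity at 1.5 h; DMSO baseline.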

[6] = target: Glycogen synthase kinase-3 beta (Homo sapiens) (UniProt P49841); test: NVS_ENZ_hGSK3b: NovaScreen (NVS) Enzymatic Assay for human Glycogen Synthase Kinase-3 beta (GSK3b) (AID 2283165)
Procedure, shortened: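 Recombinant enzyme with specific fluorescent substrate, 1 h, product separated by electrophoretic mobility shift. Primary duplicate screen at 25 uM; actives (e.g. 30% inhibition) followed in singleton concentration-response to 50 uM. Signal loss fitted versus DMSO.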

Caspase-3 (Homo sapiens) = Caspase-3 (Homo sapiens) (UniProt P42574); test: NVS_ENZ_hCASP3: NovaScreen (NVS) Enzymatic Assay for human Caspase 3 (CASP3) (AID 2283139)
Chain of Caspase-3 (Homo sapiens) (P42574 whole entry, looked up): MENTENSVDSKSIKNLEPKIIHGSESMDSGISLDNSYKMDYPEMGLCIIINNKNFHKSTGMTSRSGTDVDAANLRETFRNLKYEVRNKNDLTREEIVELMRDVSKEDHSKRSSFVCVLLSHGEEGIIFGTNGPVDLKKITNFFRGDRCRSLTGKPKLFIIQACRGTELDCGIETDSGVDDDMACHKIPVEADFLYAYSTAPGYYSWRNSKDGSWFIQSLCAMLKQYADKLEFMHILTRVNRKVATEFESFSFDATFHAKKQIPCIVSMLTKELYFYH
Procedure, shortened: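 Single-concentration screening at 25 uM in duplicate, with concentration-response follow-up to a 50 uM maximum for chemicals passing the threshold. Caspase-3 (human, E. coli-expressed) activity was read as substrate fluorescence after 1 h, with loss of signal relative to DMSO.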

[7] = target: human Casein Kinase 1-delta (CK1D), CSNK1D (gene 1453) (UniProt P48730); test: NVS_ENZ_hCK1D: NovaScreen (NVS) Enzymatic Assay for human Casein Kinase 1-delta (CK1D) (AID 2283148)
Procedure, shortened: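 Recombinant human CK1-delta, cell-free; fluorescent substrate with electrophoretic mobility-shift separation of product, read 1 h after dosing. Single 25 uM duplicate screen, then concentration-response up to 50 uM; loss of signal vs DMSO.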

[8] = target: Histone deacetylase 3 (Homo sapiens) (UniProt O15379); test: NVS_ENZ_hHDAC3: NovaScreen (NVS) Enzymatic Assay for human Histone Deacetylase 3 (HDAC3) (AID 2283163)
Chain of Histone deacetylase 3 (Homo sapiens) (O15379 whole entry, looked up): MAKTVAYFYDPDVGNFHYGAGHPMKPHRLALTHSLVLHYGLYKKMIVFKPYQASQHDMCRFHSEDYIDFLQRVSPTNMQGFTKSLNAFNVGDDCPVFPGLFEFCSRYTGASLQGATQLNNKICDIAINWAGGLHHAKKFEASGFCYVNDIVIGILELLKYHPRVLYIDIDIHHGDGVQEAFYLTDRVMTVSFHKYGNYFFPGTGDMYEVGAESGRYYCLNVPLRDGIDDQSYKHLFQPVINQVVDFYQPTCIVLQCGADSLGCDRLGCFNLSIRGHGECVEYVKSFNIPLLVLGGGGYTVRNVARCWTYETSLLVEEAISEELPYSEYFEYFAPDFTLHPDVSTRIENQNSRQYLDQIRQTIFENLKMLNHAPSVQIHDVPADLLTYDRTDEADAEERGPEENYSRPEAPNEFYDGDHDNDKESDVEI
Procedure, shortened: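 Cell-free enzyme format: loss of fluorescent product after mobility-shift separation, 1 h incubation, recombinant human HDAC3. Single 25 uM duplicate screen first, then concentration series to a 50 uM top for hits; DMSO as baseline.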

[9] = target: human AKT serine/threonine Kinase 1 (AKT1), AKT1 (gene 207) (UniProt P31749); test: NVS_ENZ_hAKT1: NovaScreen (NVS) Enzymatic Assay for human AKT serine/threonine Kinase 1 (AKT1) (AID 2283138)
Chain of human AKT serine/threonine Kinase 1 (AKT1), AKT1 (gene 207) (P31749 whole entry, looked up): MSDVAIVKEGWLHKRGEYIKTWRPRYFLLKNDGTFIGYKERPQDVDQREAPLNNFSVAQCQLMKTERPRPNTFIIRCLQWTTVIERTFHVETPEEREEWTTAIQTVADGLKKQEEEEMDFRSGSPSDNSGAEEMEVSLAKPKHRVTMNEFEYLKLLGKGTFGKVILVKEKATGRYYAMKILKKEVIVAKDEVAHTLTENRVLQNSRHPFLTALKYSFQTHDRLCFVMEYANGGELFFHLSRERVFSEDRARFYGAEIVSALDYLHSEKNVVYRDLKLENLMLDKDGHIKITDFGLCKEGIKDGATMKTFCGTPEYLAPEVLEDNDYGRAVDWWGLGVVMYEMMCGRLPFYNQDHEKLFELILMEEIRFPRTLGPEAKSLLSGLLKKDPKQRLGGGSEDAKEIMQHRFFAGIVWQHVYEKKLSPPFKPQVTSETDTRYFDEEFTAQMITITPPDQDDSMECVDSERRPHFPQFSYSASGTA
Procedure, shortened: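 Compounds were first tested in duplicate at 25 uM, and those passing a threshold such as 30% inhibition were run in concentration-response to a maximum of 50 uM. Enzyme activity was measured after 1 h by fluorescence following substrate/product mobility-shift separation.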

[10] = target: human AKT serine/threonine Kinase 2 (AKT2), AKT2 (gene 208) (UniProt P31751); test: NVS_ENZ_hAKT2: NovaScreen (NVS) Enzymatic Assay for human AKT serine/threonine Kinase 2 (AKT2) (AID 2283141)
Chain of human AKT serine/threonine Kinase 2 (AKT2), AKT2 (gene 208) (P31751 whole entry, looked up): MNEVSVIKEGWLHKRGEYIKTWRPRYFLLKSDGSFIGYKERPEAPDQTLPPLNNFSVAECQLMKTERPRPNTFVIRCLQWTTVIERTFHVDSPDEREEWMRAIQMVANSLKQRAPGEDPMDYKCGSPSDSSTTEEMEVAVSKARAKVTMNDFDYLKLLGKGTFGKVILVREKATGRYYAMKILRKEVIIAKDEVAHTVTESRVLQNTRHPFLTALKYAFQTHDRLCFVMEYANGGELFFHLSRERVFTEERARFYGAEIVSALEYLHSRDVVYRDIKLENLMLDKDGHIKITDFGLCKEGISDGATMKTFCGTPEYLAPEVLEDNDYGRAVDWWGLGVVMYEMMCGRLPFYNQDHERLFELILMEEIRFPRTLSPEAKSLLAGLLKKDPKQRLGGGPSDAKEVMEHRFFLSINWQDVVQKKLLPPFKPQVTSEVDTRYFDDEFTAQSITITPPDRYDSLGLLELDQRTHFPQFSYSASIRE
Procedure, shortened: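 Cell-free fluorescence/electrophoretic mobility shift readout of recombinant human AKT2 activity, 1 h after chemical dosing. Duplicate primary screen at 25 uM, then singleton concentration-response up to 50 uM; loss of signal versus DMSO baseline.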

[11] = target: human Colony Stimulating Factor 1 Receptor (CSF1R), CSF1R (gene 1436) (UniProt P07333); test: NVS_ENZ_hCSF1R: NovaScreen (NVS) Enzymatic Assay for human Colony Stimulating Factor 1 Receptor (CSF1R) (AID 2283150)
Procedure, shortened: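 Compounds screened in duplicate at 25 uM, then concentration-response (top 50 uM) for those passing threshold such as 30% inhibition; recombinant CSF1R activity measured 1 h post-dosing via fluorescent substrate/product mobility-shift separation, loss of signal versus DMSO.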

[12] = target: human Epidermal Growth Factor Receptor (EGFR), EGFR (gene 1956) (UniProt P00533); test: NVS_ENZ_hEGFR: NovaScreen (NVS) Enzymatic Assay for human Epidermal Growth Factor Receptor (EGFR) (AID 2283151)
Procedure, shortened: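 Cell-free kinase assay, fluorescence plus electrophoretic mobility shift separating substrate and product, read 1 hour after dosing; loss of signal vs DMSO. Duplicate screen at 25 uM, then concentration-response to 50 uM.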

[13] = target: Protein deacetylase HDAC6 (Homo sapiens) (UniProt Q9UBN7); test: NVS_ENZ_hHDAC6: NovaScreen (NVS) Enzymatic Assay for human Histone Deacetylase 6 (HDAC6) (AID 2283164)
Procedure, shortened: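 Concentration-response runs up to 50 uM followed a duplicate 25 uM single-point screen. Deacetylase activity of recombinant human HDAC6 read by fluorescence after 1 h, with mobility-shift separation of substrate and product; DMSO as baseline.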

[14] = target: human Caspase 5 (CASP5), CASP5 (gene 838) (UniProt P51878); test: NVS_ENZ_hCASP5: NovaScreen (NVS) Enzymatic Assay for human Caspase 5 (CASP5) (AID 2283137)
Chain of human Caspase 5 (CASP5), CASP5 (gene 838) (P51878 whole entry, looked up): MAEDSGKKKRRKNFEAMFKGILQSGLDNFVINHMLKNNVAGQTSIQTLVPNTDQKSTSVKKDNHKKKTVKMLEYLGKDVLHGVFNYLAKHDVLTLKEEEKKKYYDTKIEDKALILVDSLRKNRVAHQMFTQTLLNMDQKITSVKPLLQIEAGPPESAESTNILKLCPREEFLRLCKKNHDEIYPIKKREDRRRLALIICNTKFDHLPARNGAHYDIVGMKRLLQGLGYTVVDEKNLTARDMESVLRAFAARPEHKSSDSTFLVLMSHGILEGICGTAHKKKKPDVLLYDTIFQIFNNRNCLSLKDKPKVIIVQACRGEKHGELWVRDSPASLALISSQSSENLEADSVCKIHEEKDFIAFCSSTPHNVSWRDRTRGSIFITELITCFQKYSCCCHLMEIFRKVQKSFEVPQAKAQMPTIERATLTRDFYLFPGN
Procedure, shortened: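 Chemicals were first tested in duplicate at 25 uM against recombinant caspase 5 from E. coli. Activity was read by fluorescence intensity 2 hours after dosing. Those passing a preset inhibition threshold were retested in singleton concentration-response up to 50 uM.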

[15] = target: human Caspase 8 (CASP8), CASP8 (gene 841) (UniProt Q14790); test: NVS_ENZ_hCASP8: NovaScreen (NVS) Enzymatic Assay for human Caspase 8 (CASP8) (AID 2283146)
Procedure, shortened: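 The primary screen tested compounds in duplicate at a single 25 uM concentration, with actives followed up in concentration series. Activity of recombinant (E. coli) protease was measured by fluorescence 1 h post-dose, as signal loss against DMSO.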

[16] = target: human Fibroblast Growth Factor Receptor 1 (FGFR1), FGFR1 (gene 2260) (UniProt P11362); test: NVS_ENZ_hFGFR1: NovaScreen (NVS) Enzymatic Assay for human Fibroblast Growth Factor Receptor 1 (FGFR1) (AID 2283159);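 note: hits lower the signal so potencies describe inhibitors of the kinase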
Procedure, shortened: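 Cell-free recombinant kinase with fluorescent substrate, product separated by electrophoretic mobility shift; read 1 hour after dosing, loss of signal relative to DMSO. Initial screen in duplicate at 25 uM, actives followed in concentration series.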

Nc1ccc(-c2ccc(N)c(Cl)c2)cc1Cl
AC50 [1]: 1.28 µM (active)

CCOP(=S)(OCC)Oc1nc(Cl)c(Cl)cc1Cl
AC50 [2]: 6.51 µM (active)
AC50 [3]: 25 µM (active)

COc1cc(-c2ccc(N)c(OC)c2)ccc1N
AC50 [4]: 16.4 µM (active)
AC50 [2]: 7.49 µM (active)
AC50 [5]: 20.5 µM (active)
outcome [6]: inactive

O=[N+]([O-])c1ccc(O)c([N+](=O)[O-])c1
outcome (Caspase-3 (Homo sapiens)): inactive
outcome [7]: inactive
outcome [8]: inactive

ClC1(Cl)C2(Cl)C3(Cl)C4(Cl)C(Cl)(Cl)C5(Cl)C3(Cl)C1(Cl)C5(Cl)C24Cl (centres undefined)
outcome [9]: inactive
outcome [10]: inactive
outcome [11]: inactive
outcome [12]: inactive
outcome [2]: inactive
AC50 [5]: 1.1 µM (active)

C(=NC1CCCCC1)=NC1CCCCC1
outcome [1]: inactive

C[C@]12CCC(=O)C[C@@H]1CC[C@@H]1[C@@H]2CC[C@]2(C)[C@@H](O)CC[C@@H]12
outcome [13]: inactive

COP(=S)(OC)Oc1c(Cl)cc(C)cc1Cl
AC50 [2]: 20.9 µM (active)
outcome [1]: inactive

O=[N+]([O-])c1ccc2c3c(cccc13)CC2
AC50 [14]: 25 µM (active)
outcome [1]: inactive

CC(=O)[O][Hg][c]1ccccc1
AC50 [14]: 1.8 µM (active)
AC50 (Caspase-3 (Homo sapiens)): 25 µM (active)
AC50 [15]: 8.22 µM (active)
AC50 [12]: 9.71 µM (active)
outcome [3]: inactive
AC50 [16]: 33.4 µM (active)
AC50 [8]: 9.74 µM (active)
AC50 [13]: 2.32 µM (active)

COP(=S)(OC)Oc1ccc(Sc2ccc(OP(=S)(OC)OC)cc2)cc1
AC50 [4]: 2.51 µM (active)

CCc1ccccc1N
outcome [1]: inactive

O=C(O)C(F)(F)C(F)(F)C(F)(F)C(F)(F)C(F)(F)C(F)(F)C(F)(F)C(F)(F)C(F)(F)C(F)(F)F
AC50 [14]: 3.6 µM (active)
AC50 [9]: 1.59 µM (active)
AC50 [4]: 1.51 µM (active)
AC50 [2]: 2.72 µM (active)
AC50 [5]: 13.5 µM (active)
outcome [3]: inactive

CCOP(=S)(OCC)SCSP(=S)(OCC)OCC
outcome [9]: inactive
AC50 [2]: 6.76 µM (active)
outcome [3]: inactive

C=C(C)C(=O)[O][Sn]([CH2]CCC)([CH2]CCC)[CH2]CCC
AC50 [4]: 8.77 µM (active)
AC50 [2]: 10.9 µM (active)
outcome [5]: inactive
